Compounds with a hit are over-represented: about 3.7% of the library has one in this group of screens.
RGS4 inhibitor = Inhibitors of Regulator of G Protein Signaling (RGS) 4: qHTS | Transcreener GDP fluorescence polarization, RGS4-accelerated GTP hydrolysis | Potency, µM (titrated, usually from 114 µM), usual class: inhibitors | hit rate 0.039% among 390,000; further: nearly all actives have a fitted effect of over 75% in size
Target sequence (P49798 whole entry, looked up): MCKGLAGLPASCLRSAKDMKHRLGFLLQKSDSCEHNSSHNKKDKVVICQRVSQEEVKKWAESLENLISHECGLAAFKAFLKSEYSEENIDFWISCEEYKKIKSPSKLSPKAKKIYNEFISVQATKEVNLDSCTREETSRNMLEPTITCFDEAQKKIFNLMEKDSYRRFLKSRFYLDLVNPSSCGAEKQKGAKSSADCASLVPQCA
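MLSMR compounds (23 nl, pin-transferred) preincubated 10 min at room temperature with a 500nM (2x) first reagent, then RGS4 at 900nM (2x) plus Transcreener GDP mix added; fluorescence polarization (620/688 nm) read before and after 90 min at 30 °C.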
BRCA1 expr up = qHTS Assay to Identify Small Molecule Activators of BRCA1 Expression; MCF7-BRCA1-FFLuc reporter, luminescence, 48 h; response scale: scaled: vehicle 0%, 10 µM genistein 100%; Potency, µM (highest dose often 46.1 µM), usual class: activators; hit rate 1.1% among 380,000; further: nearly all actives have a fitted effect of over 80% in size
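Using MCF7 cells harboring a BRCA1 firefly luciferase reporter, plated 2 h before compound pinning, the screen measured luminescence after 48 h incubation. Responses were normalized to DMSO and 10 microM genistein, then fitted for concentration-effect.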
B2AR arrestin = qHTS assay of beta-arrestin-biased ligands of beta2-adrenergic receptor; Beta-2 adrenergic receptor (Homo sapiens), P07550; beta-arrestin recruitment to beta2AR, cell-based reporter; Potency, µM (top dose mostly 46.1 µM), most hits filed as activators; hit rate 0.02% among 330,000; further: nearly all actives have a fitted effect of over 65% in size
PTHR1 agonist = qHTS for PTHR1 Agonists: Primary Screen; Parathyroid hormone/parathyroid hormone-related peptide receptor (Homo sapiens), Q03431; HEK293 GP2 PTHR1 cells, GloSensor cAMP luminescence, 1 h; Potency, µM (top dose mostly 115 µM), hits mostly activators; hit rate 0.075% among 410,000; further: nearly all actives have a fitted effect of over 55% in size
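HEK-293-derived GP2 cells expressing PTHR1 and a GloSensor cAMP reporter, 3,000/well, plated overnight, given luciferin plus IBMX (each 0.5 mM as added) for 1 h at 37 °C, then compound for 1 h at 37 °C. Luminescence was read after 15 min at room temperature.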
D3 antag = qHTS of D3 Dopamine Receptor Antagonist: qHTS. D(3) dopamine receptor (Homo sapiens), P35462. D3R cells, DiscoveRx beta-arrestin luminescence, antagonist mode; hits give low values. max response, negative = inhibition, %. hit rate 2.5% among 360,000. AID 652054, 2013; in the data active means max response below about -50%; inconclusive means no clear call, values can overlap the other calls
Target sequence (P35462 whole entry, looked up): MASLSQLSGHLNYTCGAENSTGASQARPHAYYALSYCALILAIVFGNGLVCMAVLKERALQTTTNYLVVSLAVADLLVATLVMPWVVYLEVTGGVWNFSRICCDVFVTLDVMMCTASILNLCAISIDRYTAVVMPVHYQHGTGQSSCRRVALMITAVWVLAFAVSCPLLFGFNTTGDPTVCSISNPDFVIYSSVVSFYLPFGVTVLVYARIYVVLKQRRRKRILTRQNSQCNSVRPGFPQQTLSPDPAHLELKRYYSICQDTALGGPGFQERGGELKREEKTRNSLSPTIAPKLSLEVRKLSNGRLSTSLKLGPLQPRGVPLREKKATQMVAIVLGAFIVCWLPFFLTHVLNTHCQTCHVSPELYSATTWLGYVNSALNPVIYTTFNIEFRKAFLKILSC
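Cells plated overnight at 1500 cells/well, then exposed to library compounds with dopamine controls for 90 minutes at 37 degrees C. DiscoveRx reagent added for 30–60 minutes at room temperature; luminescence read, quantitative HTS format.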
DRD3 agonist = qHTS of D3 Dopamine Receptor Agonist: qHTS; D3R DiscoveRx beta-arrestin cells, luminescence, 90 min; D(3) dopamine receptor (Homo sapiens), P35462; AID 652048, 2013; hit rate 0.58% among 410,000; max activation, %; in the data active means max activation above about 30%
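Agonist-mode cell screen: cells plated at 1500/well and incubated overnight at 37 °C, then exposed to library compounds for 90 min at 37 °C. Detection reagent was added for 30–60 min at room temperature, and luminescence was read.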
A number is an active result; – = inactive; ? = inconclusive; · = no result given. Unless noted, the call rests on the fitted dose curve; in most records, active means well fitted curve in the direction sought with a large enough effect; inconclusive means small, poorly fitted or top-dose-only effect, or another doubt; inactive means no such curve, though single readings can be large; an effect the other way counts as inactive or inconclusive.

SMILES	RGS4 inhibitor	BRCA1 expr up	B2AR arrestin	PTHR1 agonist	D3 antag	DRD3 agonist
COc1ccc(C(CNC(=O)c2oc3ccc(C)cc3c2C)N2CCCCC2)cc1 (stereo not drawn)	–	–	–	–	-104	–
COc1ccccc1C(=O)NC1CC2CCCC(C1)N2Cc1ccccc1 (stereo not drawn)	·	–	·	–	-111.6	–
CC(C)C1Cc2c(sc3c2c(=O)n(Cc2ccccc2)c2nncn32)CO1 (stereo not drawn)	–	–	–	–	-53.1	–
CCc1ccccc1OCCCN1CCCC1	–	–	–	–	?	–
OCCC1CN(CCCc2ccccc2)CCN1Cc1ccc(F)cc1 (stereo not drawn)	–	–	–	–	-56	–
O=C(O)c1cc(O)ccc1O	–	–	·	–	–	–
CC(C)C(=O)Nc1ccc(COc2ccccc2CN(Cc2ccccc2)C(=O)OC(C)(C)C)cc1	–	–	·	–	–	–
CCn1c(Cc2ccccc2)nnc1SCC(=O)Nc1ccc2c(c1)OCCO2	–	–	–	–	–	35.4
C(=N\Nc1nc2ccccc2[nH]1)/c1c[nH]c2ccccc12	–	–	–	–	–	46.6
Fc1ccccc1NC(=S)NNc1ncc(C(F)(F)F)cc1Cl	–	–	–	–	–	–
Cc1cc(NCCCN)nc(-c2ccccc2O)n1	–	3.5µM	–	–	–	–
COc1ccc(NC(=O)c2coc(C)c2)cc1	–	5.62µM	–	–	–	–
Cc1cc(NS(=O)(=O)c2ccc(NC(=O)c3ccccc3F)cc2)nc(C)n1	–	·	·	–	·	–
COC(=O)C[C@@H]1OC[C@H](C(C)C)N1S(=O)(=O)c1ccc(C)cc1	·	·	·	–	–	–
O=C(NC1CCN(Cc2ccc(F)cc2)CC1)c1ccccc1	–	–	–	–	-72	–
CCOC(=O)C1(CCOc2ccccc2)CCN(Cc2cccc(F)c2)CC1	–	–	–	–	-53	–
CC1CCCCN1C(=O)CSc1nnc(-c2cccc(Cl)c2)o1 (stereo not drawn)	–	·	·	–	·	–
CC1(C)Cc2cccc(OCC(=O)Nc3ccc(S(N)(=O)=O)cc3)c2O1	–	–	–	–	–	–
CCCCN(CC)CCCNC(=O)c1c(C)oc2ncnc(N3CCOCC3)c12	–	·	·	–	·	60.0
Cc1ccccc1NC(=O)Cc1nc(COC(=O)c2ccc(NC(N)=O)cc2)cs1	–	–	–	–	–	–
Cc1cccc(C)c1NC(=O)NCCCN1CCN(c2ccccc2)CC1	–	–	–	–	?	38
CCCOC(=O)c1cccc(Nc2nc(CCC)cc(=O)[nH]2)c1	–	·	·	–	·	–
COc1ccc(CCNC(=O)CCc2c(C)nc3cc(-c4ccccc4)nn3c2C)cc1OC	–	–	·	–	·	–
CN1CCN(C(=O)c2cc(-c3cccc(Cl)c3)on2)CC1	–	?	–	–	?	–
CC(=O)Nc1ccc(CN2CCN(c3cccc(C(F)(F)F)c3)CC2)cc1	–	–	–	–	-92	–
SMILES	RGS4 inhibitor	BRCA1 expr up	B2AR arrestin	PTHR1 agonist	D3 antag	DRD3 agonist
Nc1nc2ccc(C(=O)Nc3ccccc3)cc2s1	–	–	–	4µM	–	–
OC(COCc1cccs1)CN1CCN(c2ccccc2Cl)CC1 (stereo not drawn)	–	–	–	–	-69	–
Cc1nc(N2CCOCC2)c2c(C(=O)N3CCN(c4cccc(C)c4C)CC3)c(C)oc2n1	–	·	·	–	·	–
Nc1nnc(CC(=O)N/N=C/c2cc([N+](=O)[O-])cc(Br)c2O)s1	?	–	–	–	-109	–
COc1ccc(C(=O)Cc2ccccc2C(=O)O)cc1	–	–	·	–	–	–
COc1ccccc1NC(=O)C(=O)Nc1ccccn1	–	–	–	–	-83.6	–
Fc1ccc(-c2nnc(SCc3cccnc3)o2)cc1	–	?	–	–	–	–
c1ccc(N2CCN(Cc3cnc(N4CCOCC4)s3)CC2)cc1	–	–	–	–	?	–
CC1CCCCN1C(=O)CSc1nnc(-c2ccco2)o1 (stereo not drawn)	–	3.16µM	–	–	–	–
CCOc1ccc(NC(=O)c2ccc(NC(=S)NC3CCCCC3)cc2)cc1	–	–	–	–	-68.3	–
CCOc1ccc(/C=N/Nc2ccccn2)cc1OC	?	11µM	–	–	?	–
FC(F)(F)c1cc(-c2ccccc2)nc(N2CCCCCC2)n1	–	–	–	–	–	–
Cc1ccc(CCNC(=O)c2cc3c(s2)-c2c(C)cccc2OC3)cc1	–	·	·	–	·	–
Cc1cc(NC(=O)CS(=O)(=O)c2cn(Cc3cccc(Cl)c3)c3ccccc23)no1	·	–	·	–	–	–
COC(=O)c1c(NC(=O)c2cc(=O)c3cc(C)cc(C)c3o2)sc2c1CCC2	–	·	·	–	·	–
C=CCn1cccc(C(=O)Nc2ccc(C)c(C)c2)c1=O	–	3.2µM	–	–	–	–
CN(C)c1ccc(P(=O)(CC(=O)N/N=C/c2ccc(C#N)cc2)OCCCl)cc1 (stereo not drawn)	–	–	–	–	-63	–
CCN=C(NS(=O)(=O)c1ccc(Br)cc1)c1ccc(Cl)cc1	–	–	–	–	–	–
CC1(C(=O)NCCC#N)CCN1C(=O)C1(c2ccccc2)CC1 (stereo not drawn)	·	–	·	?	-63	–
COc1ccc(OC)c(S(=O)(=O)N2CCN(c3ccccn3)CC2)c1	–	–	–	–	-104	–
CC(C)n1cnnc1SCC(=O)Nc1ccc(N2CCCCC2)cc1	–	–	–	–	–	–
CC(=O)Nc1ccc(C(=O)/C=C/c2ccco2)cc1	?	–	–	–	–	–
CCC(C(=O)NC1CCCC1)N(C(=O)Cn1nnc(-c2ccc(C)o2)n1)c1ccc(F)cc1 (stereo not drawn)	–	–	–	–	–	–
